Measured values taken from PubChem BioAssay AID1845227 (National Center for Advancing Translational Sciences (NCATS), 2023).
Inconclusive results are not listed. The source made the active and inactive calls. Calls come from the whole dose curve; as a rule, active = well fitted inhibition curve with a large enough effect; inconclusive = small, poorly fitted or top-dose-only effect; inactive = no such curve, though single readings can be large or run the other way.

What follows are compounds tested against Luciferin 4-monooxygenase (Photinus pyralis) (UniProt P08659) (assay: Confirmatory firefly luciferase (FLuc) qHTS assay for identification of artifact compounds). Settings: purified FLuc enzyme, luminescence, 5 min; series mostly up to 38.9 µM; activity change, negative = inhibition: at the top concentration.
Excerpt: PI: Alexander Tropsha Ph.D. UNC Eshelman School of Pharmacy University of North Carolina, Chapel Hill, North Carolina Hits from high-throughput screening (HTS) of chemical libraries are often false positives due to their interference with the assay detection technology. In response to this problem, we generated the largest publicly available library of chemical liabilities and developed a free webtool to predict HTS artifacts, both of which are described herein. More specifically, we generated, curated, and integrated HTS datasets for thiol reactivity, redox activity, and luciferase (firefly and nano) activity. Using these curated datasets, we developed and validated several Quantitative Structure-Interference Relationship (QSIR) models to predict nuisance behavior. […] These models were employed for virtual profiling of the National Center for Advancing Translational Science's (NCATS) in-house library, and 256 compounds for each assay were selected for the experimental validation of nuisance behavior. The BA for these external predictions ranged from 58 to 78% for compounds within the applicability domains of the models. […] The models developed in this study, along with aggregation models previously developed by our group (SCAM Detective) were implemented in "Liability Predictor," an online tool which may be used as part of chemical library design or for triaging HTS hits. Both the models and the curated datasets are publicly available at https://liability.mml.unc.edu/.
PROTOCOL TABLE SEQUENCE No. (e.g., 1, 2, 3, etc.); […] (e.g., Cells, Incubation, Reagent, etc.); VALUE; DESCRIPTION. 1; Reagent; 3 uL; Luciferase substrate mixture. 2; Compounds and control; 16 nL; Kalypsis pin tool (Wako USA) equipped with a 1536-well pin head. 3; Incubation; 15 min. 4; Reagent; 1 uL; Luciferase enzyme. 5; Incubation; 5 min. 6; Detection; Luminescence, ViewLux microplate reader. NOTES (numbers refer to Sequence numbers above) 1. 3 uL of luciferase substrate mixture containing D-luciferin and ATP (final concentrations of 10 uM and 10 uM, respectively) in assay buffer (10 mM Mg-acetate, 0.01% Tween-20, 0.05% bovine serum albumin, 50 mM Tris acetate, pH 7.6) was dispensed into all wells of a 1536-well assay plate (solid-bottom white plate; Greiner Bio One, Monroe, NC). 2. A Wako Pin-tool (Wako Automation, Richmond, VA) was used to transfer 16 nL of compounds (consisting of 7-plates in qHTS format, final concentration range 18.3 nM to 114 uM) or control PTC124 (final concentration range 1.22 nM to 40 uM). 3. 15 min. incubation at room temperature protected from light. 4. 1 uL of luciferase enzyme (final concentration 10 nM, Photinus pyralis luciferase) or buffer was dispensed for a final assay volume of 4 uL. 5. Plates were centrifuged (121xg, 15 seconds) and incubated for 5 minutes. 6. Samples were read for luminescence on a ViewLux CCD imager (PerkinElmer). Data were normalized to no-enzyme (0% activity) and no-inhibitor (DMSO; 100%) controls and the resulting percent inhibition data were fitted to a 4-parameter Hill equation using NCATS in-house software.
Potency is the fitted concentration of half-maximal effect.

SMILES	activity change, negative = inhibition	Potency
CC(=O)Nc1sc2c(c1-c1ccc(Cl)cc1)CCNC2	3.64% (inactive)	–
COc1ccc(NC(=O)C2CCCN(S(=O)(=O)c3cccc4nonc34)C2)cc1Cl (stereo not given)	0.0129% (inactive)	–
CCCn1c(-c2cccc(Br)c2)nc2ccccc21	-3.37% (inactive)	–
CC(C)(C)C(=O)OCC(=O)[C@H]1CC[C@H]2[C@@H]3CCC4=CC(=O)CC[C@]4(C)[C@H]3CC[C@]12C	12.6% (inactive)	–
O=C(COc1ccccc1C(=O)Nc1ccccc1)Nc1cccc([N+](=O)[O-])c1	4.06% (inactive)	–
Cc1ccc(OC(C)C(=O)NCC2(N3CCOCC3)CCCCC2)cc1C (stereo not given)	1.36% (inactive)	–
CCCc1cc(=O)[nH]c(Nc2cc(C)ccc2OC)n1	-0.205% (inactive)	–
CC(C)(C)OC(=O)N1CCN(c2ccc(NCc3ccc(-c4ccc(C#N)cc4)nc3)cc2)CC1	-2.91% (inactive)	–
O=C(Nc1ccc(F)cc1F)c1ccc(-n2cnnc2)cc1	-4.99% (inactive)	–
CC(=O)Nc1oc(-c2cccc3ccccc23)nc1C#N	59.2% (inactive)	–
CCc1cccc(NC(=O)C2CCC(CNS(=O)(=O)c3csc(C(N)=O)c3)CC2)c1 (stereo not given)	-1.53% (inactive)	–
O=C=Nc1ccc(Cc2ccc(N=C=O)cc2)cc1	5.75% (inactive)	–
CC1OC(OCC2OC(Oc3cc(O)c4c(c3)OC(c3ccc(O)cc3)CC4=O)C(O)C(O)C2O)C(O)C(O)C1O (stereo not given)	-4.14% (inactive)	–
COc1ccc2cc3cc(C(=O)N4CCN(c5ccccc5F)CC4)oc3nc2c1	-0.424% (inactive)	–
COC(=O)c1scc(-c2ccc(C)cc2)c1S(=O)(=O)Nc1ccc(NC(C)=O)cc1	1.57% (inactive)	–
O=c1cc(-c2ccc(O)c(O)c2)oc2cc(O[C@@H]3O[C@@H](CO)[C@@H](O)[C@@H](O)[C@H]3O)cc(O)c12	6.06% (inactive)	–
CCCCCCCCCCCCCCCC(=O)N[C@@H](COP(=O)(O)O)C(=O)O	3.09% (inactive)	–
CCN(Cc1cccc(S(=O)(=O)O)c1)c1ccc(C(=C2C=CC(=[N+](CC)Cc3cccc(S(=O)(=O)O)c3)C=C2)c2ccccc2S(=O)(=O)[O-])cc1	–	12.2 µM (active)
COc1ccc(CCNC(=O)c2c(C)oc3ncn(C)c(=O)c23)c(OC)c1	6.96% (inactive)	–
CCC(Sc1ncc(S(=O)(=O)c2ccc(Cl)cc2)c(=O)[nH]1)C(=O)Nc1ccc(OC)cc1 (stereo not given)	1.34% (inactive)	–

SMILES	activity change, negative = inhibition	Potency
C=C[C@](C)(O)CCC1C(=C)CC(O)C2C(C)(C)CCCC12C (stereo not given in full)	0.164% (inactive)	–
CC1CCCCN1S(=O)(=O)c1cc2c3c(c1)CC(=O)N3CCC2 (stereo not given)	2.48% (inactive)	–
C=CCNc1nnc(-c2cccc3ccccc23)o1	-0.572% (inactive)	–
COc1ccc(-c2cc(C(=O)Nc3cc(C(F)(F)F)ccc3Cl)no2)cc1	9.92% (inactive)	–
COc1ccccc1NC(=O)CSC1=Nc2ccccc2C2=NC(CC(=O)NCc3ccccc3)C(=O)N12 (stereo not given)	4.1% (inactive)	–
COc1ccc(C2Nc3ccccc3C(=O)N2CCCN(C)C)cc1COc1ccc(NC(C)=O)cc1 (stereo not given)	2.59% (inactive)	–
CC(C)(C)OC(=O)N1CCC[C@H]1C(=O)N1CCC(C(=O)N[C@H](Cc2ccccc2)C(=O)NCc2ccc(F)cc2)CC1	0.258% [at 78.4 µM] (inactive)	–
CC(C)CN(CCNC(=O)c1cn(C)c2ccc(S(=O)(=O)N3CCOCC3)cc2c1=O)CC(C)C	10.8% (inactive)	–
Cc1ccc(-n2nnnc2CNC(=O)C(C)C)cc1C	5.51% (inactive)	–
CC1=CC23C(=O)C(C=C(CO)[C@@H](O)[C@]2(O)[C@H]1O)[C@H]1[C@@H](C[C@H]3C)C1(C)C (stereo not given in full)	2.27% (inactive)	–
CNc1oc(-c2ccc3cnccc3c2)nc1C#N	-4.28% (inactive)	–
Cc1ccc2nc(-c3cccs3)c(Nc3ccccc3)n2c1	-9.97% (inactive)	–
COc1cccc(-c2nnc(Nc3nc4c(OC)cccc4s3)o2)c1	-4.56% (inactive)	–
CC(C)=CCC/C(C)=C/C=O	-2.39% [at 78.4 µM] (inactive)	–
COc1ccccc1CNc1ccc(-c2nc(-c3cccnc3)no2)cc1[N+](=O)[O-]	-4.58% (inactive)	–
O=C1Nc2ccccc2/C1=C\c1ccc(O)cc1	0.923% (inactive)	–
CNCc1nc(-c2ccc[nH]2)c2cc(Cl)ccc2n1	-3.62% (inactive)	–
CC(C)Nc1ccc(-c2nc(-c3ccccn3)no2)cc1[N+](=O)[O-]	–	3.44 µM (active)
CCOc1ccc(OCC(=O)NCCS(=O)(=O)N2CCN(c3cccc(Cl)c3)CC2)cc1	0.265% (inactive)	–
O=C(NCc1ccccc1)c1cnc2sc(N3CCCC3)nn2c1=O	5.84% (inactive)	–
